# Laboratory results from PMC5540273 (PLoS ONE, 2017).
# Test system: LCK
# Settings: concentration: 1 μM, replicates: in singlicate; n = 1
# 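Note: KINOMEscan kinase panel screen.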
row,Structure (SMILES),%Inh [%]
1,CCn1c(-c2ccoc2)nc2cnccc21 [SB-733887],35
2,Nc1nc(-c2ccccc2F)c(-c2ccnc3ccccc23)s1 [GW560459],11
3,COc1cc(Nc2ccnc3ccc(C(F)(F)F)cc23)cc(OC)c1OC [GW577382],68
4,COC(=O)c1c(-c2ccccc2)c2cc(Br)ccc2c(=O)n1Cc1ccc(S(C)(=O)=O)cc1,0
5,O=C(Nc1n[nH]c2nc(-c3ccccc3)c(Cl)cc12)C1CC1 [SB-734909],3
6,Nc1nc(N)c2nc(-c3ccccc3)[nH]c2n1 [SKF-12778],19
7,Cc1c(Cn2c(C)nn3c(=O)cc(N4CCO[C@H](C)C4)nc23)cccc1C(F)(F)F [GSK2373690],15
8,COc1cccc(C2=C(Nc3cccc(C(=O)O)c3)C(=O)NC2=O)c1 [SB-390770],37
9,CCCNC(=O)Nc1ccc(Oc2ncnc3ccn(C)c23)cc1,0
10,Cc1ccc(-c2ccc3c(ccc4sc5c(c43)NC[C@@H](C)N=C5N(C)C)n2)cn1,0
11,CN1C(=O)C(Nc2cc(Cl)c(O)c(Cl)c2)=C(c2ccc(Cl)cc2)C1=O [SB-404321],0
12,COc1cc(Nc2nccc(N3CCC(NC(=O)C4COc5ccccc5O4)C3)n2)cc(OC)c1OC (stereo not shown) [GSK1379761],31
13,COc1ccc(-c2coc3ccc(-c4nnc(SCc5cccc(C#N)c5)o4)cc23)cc1,11
14,COc1cc(Nc2nccc(N3CCC(NC(=O)C(C)c4ccc(Cl)cc4)C3)n2)cc(OC)c1OC (stereo not shown) [GSK1379757],8
15,COC(=O)c1c(-c2ccccc2)c2cc(Br)ccc2c(=O)n1Cc1ccc(NC(=O)CCC(=O)O)cc1,0
16,COc1cccc(-n2cnc3c(N)ncnc32)c1 [SKF-97416],10
17,O=C(NCc1cccs1)c1cc(C(=O)c2c(Cl)cccc2Cl)c[nH]1 [GW823670],0
18,C[C@@H]1CC[C@H](C(=O)NC2CCCCC2)CN1c1cc(-c2ccc3c(N)n[nH]c3c2)nc(N)n1 [GSK2291363],24
19,Cc1nnc(-c2ccc3ncn(-c4ccc(S(C)=O)cc4)c3c2)o1 (stereo not shown),10

row,Structure (SMILES),%Inh [%]
1,O=C1NC(=O)C(c2ccccc2)=C1Nc1cccc(O)c1 [SB-390534],24
2,COc1ccc(-c2cc3c(C)nc(N)nc3n([C@H]3CC[C@H](OCCO)CC3)c2=O)cn1,0
3,Cc1nnc(-c2ccc(C)c(-c3ccc(C(=O)O)cc3)c2)o1 [GW608005],0
4,Cc1cccc(-c2cc(-c3c[nH]nc3-c3ccccn3)ccn2)c1 [GW679395],78
5,Nc1ncnc2c1ncn2-c1ccc(Cl)cc1 [AH2635],24
6,Cl.NS(=O)(=O)c1cccc(Nc2cc(-c3ccc(F)cc3)n[nH]2)c1 [GW824645],0
7,Fc1cccc(CSc2nnc(-c3ccc4c(c3)CCO4)o2)c1,0
8,CCC(=O)c1c(-c2ccccc2)c2cc(Cl)ccc2c(=O)n1Cc1cc(S(C)(=O)=O)n(CC(N)=O)n1,3
9,FC(F)(F)c1ccc(-c2ncn(CCCN3CCOCC3)c2-c2ccncc2)cc1 [SB-217780],0
10,Cc1ccc(Oc2ccc(Nc3ncnc4cc[nH]c34)cc2C)cn1,3
11,Cc1cccc(-c2nc(Nc3ccc4c(cnn4C)c3)c3ccccc3n2)n1 [GW876731],0
12,O=C(NCCNc1ccnc(Nc2ccc(F)cc2)n1)Nc1ccc2c(c1)OCO2 [GSK1379882],0
13,Nc1ncnc2c1ncn2-c1cccc(F)c1 [SKF-97560],20
14,Cc1nc(N(C)[C@H]2CN(C(=O)CC#N)CC[C@H]2C)c2cc[nH]c2n1,0
15,CCC(=O)c1c(-c2ccccc2)c2cc(Cl)ccc2c(=O)n1Cc1ccc(C(=O)O)cc1,0
16,COc1cc2ncn(-c3cc(OCCCc4ccccc4)c(C(N)=O)s3)c2cc1OC [GSK205189],16
17,CCCC(=O)Nc1n[nH]c2ncc(-c3cccc4ccccc34)cc12 [SB-642057],20
18,CN(C)c1cc(-c2ccc3c(N)n[nH]c3c2)nc(N)n1 [GSK2219329],17
